{"source": "PubChem BioAssay (NCI)", "note": "The panel holds about 83,000 compounds, 20% with a hit somewhere; the sample as a whole holds those more often.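 Assay: single dose, 48 h. Readout: percent growth (0 = no net growth; negative = cell death). Active: <10.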 Active and inactive are the calls of the source."}
{"tested_on": "NCI-H226 lung", "assay": "NCI-60 one-dose screen, 48 h (100 = growth as untreated, 0 = no growth, -100 = all killed)", "settings": "10 µM unless noted"}
{"compound": "COc1ccc(S(=O)(=O)N2CCN(c3cc4c(cc3F)c(=O)c(C(=O)O)cn4C3CC3)CC2)c(OC)c1", "growth": "89% (inactive)"}
{"compound": "CCC(C)NCC(=O)O", "note": "(centres undefined)", "growth": "92.6% (inactive)"}
{"compound": "O=C(O)Cc1ccc2c(c1)Cc1cccnc1O2", "growth": "91.7% (inactive)"}
{"compound": "COc1cc(Cn2c(SCC(=O)Nc3ccc(Cl)cc3)nc3ccccc3c2=O)cc(OC)c1OC", "growth": "39.1% (inactive)"}
{"compound": "CC(C)(C)OC(=O)N[C@@H](Cc1ccccc1)C(=O)N(Cc1ccccc1)C1(C(=O)NCc2ccccc2)CCN(Cc2ccccc2)CC1", "growth": "70% (inactive)"}
{"compound": "COC(=O)C(CC(=O)c1ccc(-c2ccccc2)cc1)c1ccccc1", "note": "(centres undefined)", "growth": "63.3% (inactive)"}
{"compound": "C=C1C(=O)O[C@H]2[C@H]1CC/C(Cn1cc(-c3ccccc3C(F)(F)F)nn1)=C\\CC[C@@]1(C)O[C@@H]21", "growth": "-45.6% (active)"}
{"compound": "O=C(O)C(=Cc1c2ccccc2cc2ccccc12)C(=O)O", "growth": "109% (inactive)"}
{"compound": "CN(C)c1nc(N)c(N=O)c(N)n1", "growth": "112% (inactive)"}
{"compound": "CCCCCCC[C@@H](O)CC(=O)N[C@H](CCCCN)C(=O)N[C@H](Cc1c[nH]c2ccccc12)C(=O)NC(CCCCN)C(=O)N[C@H](CC(C)C)C(=O)N[C@H](Cc1ccccc1)C(=O)N[C@H](CCCCN)C(=O)N[C@H](CCCCN)C(=O)N[C@H](CC(C)C)C(=O)N1CCCC1C(=O)N[C@H](CCCCN)C(=O)N[C@H](Cc1ccccc1)C(=O)N[C@H](CC(C)C)C(=O)N[C@H](Cc1c[nH]cn1)C(=O)N[C@H](CC(C)C)C(=O)N[C@H](C)C(=O)N[C@H](CCCCN)C(=O)N[C@H](CCCCN)C(=O)N[C@H](Cc1ccccc1)C(=O)O", "note": "(some centres undefined)", "growth": "-21.3% (active)"}
{"compound": "O=S(=O)(NCCCNc1cc(-c2cn(-c3ccccc3)nc2-c2cccc(O)c2)ccn1)c1cccc2ccccc12", "growth": "38.7% (inactive)"}
{"compound": "O=C(NCCCN1CCN(CCCNC(=O)C2CCCCC2)CC1)C1CCCCC1", "growth": "105% (inactive)"}
{"compound": "CCN(Cc1ccc(CN(CC)C(=O)C(Cl)(Cl)Cl)cc1)C(=O)C(Cl)(Cl)Cl", "growth": "83.9% (inactive)"}
{"compound": "CCOC(=O)CC(C#N)(CC(=O)OCC)C(=O)OCC", "growth": "94.5% (inactive)"}
{"compound": "COc1ncc(-c2ccc3ncnc(Nc4cccc(Cl)c4)c3c2)cc1NS(=O)(=O)C1CC1", "growth": "24.1% (inactive)"}
{"compound": "Cc1cc(C)c(S(=O)(=O)N2CCN(c3cc4c(cc3F)c(=O)c(C(=O)O)cn4C3CC3)CC2)c(C)c1", "growth": "71.8% (inactive)"}
{"compound": "COc1ccc(/C=C/C(=O)OCC(=O)NNC(=O)c2ccccc2)cc1OC", "growth": "103% (inactive)"}
{"compound": "O=C1c2ccccc2C(=O)c2c1oc1oc3c(c(=O)c21)c(=O)n(-c1ccccc1)c1ccccc31", "growth": "86.3% (inactive)"}
{"compound": "O=C(Nc1ccc(Cl)cc1)c1cc(-c2ccc(F)cc2)c2sc(=O)[nH]c2n1", "growth": "11.6% (inactive)"}
{"compound": "CC(C)(C)c1ccc(S(=O)(=O)Oc2ccc3c4c(c(=O)oc3c2)CCCCC4)cc1", "growth": "56.7% (inactive)"}
{"compound": "CCN(CC)CCSc1c2ccc(Cl)cc2nc2ccc(OC)cc12", "growth": "100% (inactive)"}
{"compound": "Cc1ccc(OCCn2c(C)nn(-c3ccc(Cl)cc3)c2=O)cc1", "growth": "108% (inactive)"}
{"compound": "O=C(CN1CCN(c2cc3c(cc2F)c(=O)c(C(=O)O)cn3C2CC2)CC1)Nc1ccc(C(=O)/C=C/c2ccc(Cl)cc2)cc1", "growth": "92.5% (inactive)"}
{"compound": "CCC(c1ccc(OC)cc1)C(CC)c1ccc(OCC[N+](C)(C)C)cc1", "note": "(centres undefined)", "growth": "49.8% (inactive)"}
{"compound": "O=C(C[N+](=O)[O-])c1ccc(Cl)cc1", "growth": "110% (inactive)"}
{"compound": "O=C(CCC(=O)OC1CCCC1)OC1CCCC1", "growth": "96.3% (inactive)"}
{"compound": "CCOC(=O)c1ccccc1NC(c1ccccc1)c1ccc2cccnc2c1O", "note": "(centres undefined)", "growth": "7.15% (active)"}
{"compound": "C/C(=C\\c1csc(C)n1)[C@@H]1C[C@@H]2O[C@]2(C)CCC[C@H](C)[C@H](O)[C@@H](C)C(=O)C(C)(C)[C@@H](O)CC(=O)N1", "growth": "-60.3% (active)"}
{"compound": "COc1ccc(C2CC(c3cccs3)=NN2c2ccc(S(=O)(=O)NC(=O)Nc3ccc(C)cc3)cc2)cc1", "note": "(centres undefined)", "growth": "110% (inactive)"}
{"compound": "CCSc1nnc(NC(=O)COc2ccc(Cl)cc2C)s1", "growth": "101% (inactive)"}
{"compound": "COc1cc(CNC(=O)CSc2nc3ccccc3c(=O)n2Cc2cc(OC)c(OC)c(OC)c2)cc(OC)c1OC", "growth": "94.5% (inactive)"}
{"compound": "COc1ccc(NC(=S)/N=c2\\oc3c(OC)cccc3cc2-c2cc3ccccc3[nH]2)cc1", "growth": "58.8% (inactive)"}
{"compound": "COc1ccc(C2=CC(c3ccc(Oc4ccnc5cc(Cl)ccc45)c(OC)c3)c3c(nc(OC)[nH]c3=O)N2)cc1", "note": "(centres undefined)", "growth": "88.9% (inactive)"}
{"compound": "CCN(C(=O)c1cc2ncccc2[nH]1)[C@H]1CCC[C@@H](NCc2cccc(F)c2)C1", "growth": "101% (inactive)"}
{"compound": "COc1ccc(/C=C/C(=O)/C=C/c2cc3ccc(Cl)cc3[nH]c2=O)cc1", "growth": "81% (inactive)"}
{"compound": "CCc1c(C(=O)Nc2ccc3ccccc3c2)[nH]c(C)c1C(C)=O", "growth": "95.7% (inactive)"}
{"compound": "Cc1cnc(NC(=O)C(Cc2ccccc2)NC(=O)c2ccccc2)s1", "note": "(centres undefined)", "growth": "70.2% (inactive)"}
{"compound": "O=C1Nc2ccc(Br)cc2C1=N/C=c1\\[nH]c(=O)/c(=C/c2ccc(Cl)cc2)s1", "growth": "98.3% (inactive)"}
{"compound": "CC/C(=C(\\c1ccc(O)cc1)c1ccc(OCCN(C)CCN(C)C(=O)CCC(=O)c2c(C)[nH]c(/C=C3\\N=C(c4ccc[nH]4)C=C3OC)c2C)cc1)c1ccccc1", "growth": "77% (inactive)"}
